This is a sample that favours compounds with a hit; in the whole collection about 21% have one here.
Shiga toxin inh = blocks Shiga toxin action in Vero cells; inhibition, % at 38.7 µM; Vero cells, Shiga toxin protein synthesis inhibition reporter; 290,000 tested, 9.2% active; in the data active = inhibition mostly above about 28%, no sharp cut-off; inactive = mostly below about 43%
Pf growth 96h = inhibits malaria parasite growth, 96 h; P. falciparum luciferase reporter growth, 96 h; Potency, µM (series often up to 28.7 µM), most hits filed as inhibitors; 320,000 tested, 6.9% active
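Readout is luminescence from an integrated firefly luciferase in P. falciparum. Red cells, 2% hematocrit and 0.05% parasitemia final, were cultured with compound through two parasite generations (96 hours) at 37 C, 5% CO2.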
Pf growth 48h = P. falciparum growth inhibition at 48 hours (one generation). P. falciparum luciferase growth in erythrocytes, 48 h. Potency, µM (doses to about 28.7 µM), actives largely listed as inhibitors. 310,000 tested, 5.9% active
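In quantitative HTS format, infected erythrocytes bearing luciferase-reporter parasites were treated for a single generation at 37 C. Luminescence after adding detection reagent served as the growth measure.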
NS1 function inh = influenza NS1 inhibition | Potency, µM (highest dose often 46.1 µM) | 270,000 tested, 0.4% active | AID 2326; calls by dose curve; also: actives are rising curves; nearly all actives have a fitted effect of over 50% in size
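OD600 was taken as the measure of yeast growth restored by compound in an NS1-expressing S. cerevisiae strain. Cells had been washed out of glucose medium and diluted 1:100 into galactose -URA medium, pH 6.0.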
Cycloheximide cs = counter-screen for Shiga toxin inhibitors: cycloheximide protein synthesis inhibition. max response, %. 300,000 tested, 12% active. AID 2314. cell reporter, cycloheximide protein synthesis inhibition counterscreen; in the data active = max response mostly above about 13%, no sharp cut-off; inactive = mostly below about 14%; also: read at 38.3 µM for the half of the compounds with a filed dose
SARS PLpro yeast = SARS-CoV PLP inhibition in yeast; S. cerevisiae expressing SARS-CoV PLpro, growth rescue; Potency, µM (series often up to 32.9 µM), hits mostly activators; 330,000 tested, 0.19% active; calls by dose curve; also: nearly all actives have a fitted effect of over 55% in size
Each line names hits and unclear results; the compound was inactive in the other large screens. Unless noted, calls follow the shape of the dose curve; as a rule, active = well fitted inhibition curve with a large enough effect; inconclusive = small, poorly fitted or top-dose-only effect, or another doubt; inactive = no such curve, though single readings can be large or run the other way.

C=CCn1c(O)c(CN2CCOCC2)c(C)c(C#N)c1=O	Shiga toxin inh 91.1, Pf growth 96h inconclusive, Cycloheximide cs 29.9
O=C1CCC(C(=O)N2CCCCO2)CN1CCc1ccccc1 (stereo not given)	Shiga toxin inh 81, Pf growth 96h inconclusive, Cycloheximide cs 42
CCSc1nnc(-c2ccc(OC)cc2)o1	Shiga toxin inh 98, Cycloheximide cs 56
N#C/C(=N\Nc1ccc(S(=O)(=O)N2CCc3ccccc32)cc1)C(N)=S	Pf growth 96h inconclusive, Pf growth 48h inconclusive (no result: NS1 function inh)
CC1CCN(C(=O)c2ccc(N(C)S(C)(=O)=O)cc2)CC1	Pf growth 96h inconclusive
O=C(N/N=C/c1ccc(F)c(F)c1)c1cc2c(s1)-c1ccccc1CC2	none
Cc1nc2cc(NC(=O)c3cccc(S(C)(=O)=O)c3)ccc2o1	Cycloheximide cs 13
Fc1ccc(NC(=S)Nc2ccc3nccnc3c2)cc1	Cycloheximide cs 38
CCCNC(=O)c1ccc(N2CCC3(CC2)CC(c2cccc(Br)c2)=NO3)c(NC(=O)c2cccc(C)c2)c1	Pf growth 96h inconclusive, Pf growth 48h inconclusive (no result: Shiga toxin inh, NS1 function inh, Cycloheximide cs)
COc1ccc(N=C2NN=C(c3c(C)[nH]c4ccccc34)CS2)cc1	Pf growth 96h inconclusive, Pf growth 48h inconclusive, NS1 function inh inconclusive
Cc1ccc(C(C(=O)NC2CCCC2)N2CCCCC2)cc1 (stereo not given)	Pf growth 96h 1.9µM, Pf growth 48h inconclusive
CCN1CCN(Cc2ccc(NC(=O)c3ccc(C)c(NC(=O)C4=NN(c5ccccc5)C(=O)C4)c3)cc2C(F)(F)F)CC1	Pf growth 96h 0.52µM, Pf growth 48h 0.41µM
CCN(CC)c1ccc(C(=O)N/N=C(\C)c2ccc(OC)c(OC)c2)cc1	Pf growth 96h inconclusive
COc1ccc(C2CC(c3cccs3)=NN2C(=O)c2ccc(Br)o2)cc1 (stereo not given)	Pf growth 96h inconclusive, Pf growth 48h 1.7µM
COc1ccc(CCc2nnc(CCC(=O)NCc3cc(C(C)C)no3)o2)cc1	Shiga toxin inh 79.9, Pf growth 96h inconclusive, Cycloheximide cs 34.9
Cc1ccc(NC(=S)c2nc3ccccc3[nH]2)c(C)c1	Shiga toxin inh 96.5, Cycloheximide cs 50.7
COc1ccc(-c2cc(-c3nnc(COC(=O)c4ccc(O)cc4)o3)c3ccccc3n2)cc1OC	Pf growth 96h inconclusive, Pf growth 48h 9.3µM
CCC(=O)Nc1ccc(C(=O)NNC(=O)COc2cccc(C)c2)cc1	none
O=[N+]([O-])c1c(Cl)cccc1-c1c[nH]cc1Cl	none (no result: Shiga toxin inh, NS1 function inh, Cycloheximide cs, SARS PLpro yeast)
CCOC(=O)C1CCCN(C(=O)CN2C(=O)COc3ccc(C(C)(C)C)cc32)C1 (stereo not given)	Pf growth 48h inconclusive (no result: Pf growth 96h)
Cc1cc(NC(=O)c2ccco2)ncc1NC(=O)Cc1ccccc1	Pf growth 96h 8.28µM, Cycloheximide cs 18.7
CN(C(=S)SCc1ccccc1)C1CCS(=O)(=O)C1 (stereo not given)	none
CCNc1nc(-c2ccc(OC(F)F)cc2)c(C)s1	Shiga toxin inh 124, Cycloheximide cs 41 (no result: NS1 function inh)
CCN(CC)C(=O)c1ccc(COc2ccccc2Cl)cc1	Shiga toxin inh 48.1 (no result: Pf growth 48h)
CCN(CC)CC(=O)Nc1sc(C)cc1C(=O)c1ccc(C)cc1	Pf growth 48h inconclusive
COc1ccc(S(=O)(=O)N(C)c2ccc(C(=O)N3CCCCC3)cc2)cc1OC	none
CC(=O)Nc1ccc(SCCN2CC[C@@H](C(C)(C)C)CCC2=O)cc1	Pf growth 96h inconclusive, Pf growth 48h inconclusive (no result: Shiga toxin inh, NS1 function inh, Cycloheximide cs)
COc1ccccc1OCCCC(=O)Nc1nccs1	Shiga toxin inh 89, Cycloheximide cs 52
O=C(OC(C(=O)NC1CCCCC1)c1ccc(C(F)(F)F)cc1)c1ccco1 (stereo not given)	Pf growth 96h inconclusive, Pf growth 48h inconclusive (no result: Shiga toxin inh, NS1 function inh, Cycloheximide cs)
Cc1oc(-c2ccccc2F)nc1CS(=O)CC(=O)NCc1ccc(F)cc1 (stereo not given)	Pf growth 96h 2.9µM
Cc1ccc(SCC(=O)NNC(=O)c2cncc(Br)c2)cc1	none (no result: Shiga toxin inh, Pf growth 96h, Pf growth 48h, NS1 function inh, Cycloheximide cs)
Cc1ccc(-c2c(C(=O)NCc3ccc(F)cc3)oc(=O)c3ccccc23)cc1	none
CCN1C(=O)c2cccc3c(S(=O)(=O)N4CCC(C)CC4)ccc1c23	Pf growth 96h inconclusive, Pf growth 48h inconclusive (no result: Shiga toxin inh, NS1 function inh, Cycloheximide cs)
Cc1cc(C)c(C#N)c(SCc2nnc(-c3ccccc3)o2)n1	Shiga toxin inh 92, Pf growth 96h inconclusive, Cycloheximide cs 40
COc1ccc(/C(N)=N/OC(=O)c2c(-c3ccccc3Cl)noc2C)cc1OC	Pf growth 48h inconclusive
COc1ccccc1C(=O)NCC(c1cccs1)N1CCc2ccccc21 (stereo not given)	Pf growth 96h 3.7µM, Pf growth 48h 12µM (no result: Shiga toxin inh, NS1 function inh, Cycloheximide cs)
Cn1cnnc1Sc1nc2ccccc2nc1NS(=O)(=O)c1ccccc1	none
Fc1cccc(F)c1-c1nc(-c2ccncc2)no1	Shiga toxin inh 85.6, Cycloheximide cs 47.6
CC(=O)NC(Cc1ccccc1)C(=O)N1CCN(C(=S)NCC(C)C)CC1 (stereo not given)	none (no result: NS1 function inh)
Cc1cc(NC(=O)CN2CCN(S(=O)(=O)c3ccc(Cl)cc3)CC2)no1	none (no result: Pf growth 96h)
COC(=O)CC1(C(=O)OC)Oc2ccc(Br)cc2C(=O)N1c1cc(Cl)c(Cl)cc1Cl (stereo not given)	Pf growth 96h inconclusive, Pf growth 48h inconclusive
c1cncc(CNc2ncnc3sc4c(c23)CCC4)c1	none (no result: NS1 function inh)
CCC(Oc1ccccc1)C(=O)Nc1cc(Cl)ccc1-n1cncn1 (stereo not given)	Pf growth 96h 12µM, Pf growth 48h 4.1µM (no result: Shiga toxin inh, NS1 function inh, Cycloheximide cs)
COc1ccc(N2C(=O)C(C)(C)C2c2c(O)ccc3ccccc23)cc1 (stereo not given)	Pf growth 48h 8.3µM
Cn1c(=O)[nH]c(=O)c2c1nc(N1CCCC1)n2CCCSc1nnnn1-c1ccccc1	Pf growth 96h 6.6µM, Pf growth 48h inconclusive
CCCC(=O)Nc1ccc(-c2cnc(-c3ccc(NC(=O)CCC)cc3)nc2)cc1	SARS PLpro yeast inconclusive
CSc1ccc(S(=O)(=O)NCCCOC(C)C)cc1	none
CC(C)=CCN1CCN(Cc2cccc3nonc23)CC1CCO (stereo not given)	Pf growth 96h 2.08µM
C/C(CC(=O)Nc1ccccc1Br)=N\NC(=O)C(=O)N1CCCC1	Pf growth 96h 10µM
Cc1cc(C(=O)NCc2ccco2)no1	none (no result: Pf growth 96h)
CCOc1ccc(C(=O)NCC2(c3ccccc3)CCOCC2)cc1	none
COc1cc(NC(=O)CNc2ccc(Cl)c(S(=O)(=O)N3CCOCC3)c2)cc(OC)c1	Pf growth 96h inconclusive, Pf growth 48h 5.2µM (no result: Shiga toxin inh, NS1 function inh, Cycloheximide cs)

Assay outcomes deposited in PubChem by National Center for Advancing Translational Sciences (NCATS).
